Experimental data as given in PubChem BioAssay (Tox21).
Inconclusive results are not listed. Active and inactive are the calls of the source. Unless noted, calls come from the whole dose curve; as a rule, active = well fitted curve in the direction sought with a large enough effect in the repeat runs; inconclusive = weak or mixed curves; inactive = no such curve, though single readings can be large; an effect the other way counts as inactive or inconclusive.

How the values were obtained:
[1] = A CellTox Green Cytotoxicity Assay to monitor cytotoxicity in HepG2 cells - 8 hour (AID 1224890); note: nearly all actives have a fitted effect of over 45% in size
Summary of the method: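 Cells and non-lytic dye reagent are dispensed together (600 HepG2 cells/well) and incubated 5 h before DMSO compound transfer. Kinetic fluorescence is then recorded in the same wells during 40 h at 37 C.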

[2] = qHTS assay to identify small molecule antagonists of the estrogen receptor alpha (ER-alpha) signaling pathway using the BG1 cell line in the presence of 0.1 nM 17-beta-estradiol - cell viability counter screen (AID 1259241); note: nearly all actives have a fitted effect of over 40% in size
Summary of the method: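 Following 5 days in phenol red-free medium with charcoal-stripped serum, VM7Luc4E2 cells received test compounds alongside 0.1 nM 17beta-estradiol (final) at 37C for 22 hr. Live cells were then quantified via protease-substrate fluorescence.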

[3] = qHTS assay to identify small molecule antagonists of the androgen receptor (AR) signaling pathway using the MDA cell line in the presence of 0.5 nM R1881 - cell viability counter screen (AID 1259242); note: nearly all actives have a fitted effect of over 45% in size
Summary of the method: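 Steps: plate MDA-kb2 cells, rest 5 hr at 37C without CO2; pin in compounds in DMSO; add R1881 to 0.5 nM final; incubate 16 hr; add CellTiter-Fluor, 30 min; read fluorescence.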

[4] = target: Estrogen receptor (Homo sapiens) (UniProt P03372); test: qHTS assay to identify small molecule antagonists of the estrogen receptor alpha (ER-alpha) signaling pathway using the BG1 cell line in the presence of 0.1 nM 17-beta-estradiol (AID 1259244); note: nearly all actives have a fitted effect of over 50% in size
Estrogen receptor (Homo sapiens), sequence (P03372 whole entry, looked up): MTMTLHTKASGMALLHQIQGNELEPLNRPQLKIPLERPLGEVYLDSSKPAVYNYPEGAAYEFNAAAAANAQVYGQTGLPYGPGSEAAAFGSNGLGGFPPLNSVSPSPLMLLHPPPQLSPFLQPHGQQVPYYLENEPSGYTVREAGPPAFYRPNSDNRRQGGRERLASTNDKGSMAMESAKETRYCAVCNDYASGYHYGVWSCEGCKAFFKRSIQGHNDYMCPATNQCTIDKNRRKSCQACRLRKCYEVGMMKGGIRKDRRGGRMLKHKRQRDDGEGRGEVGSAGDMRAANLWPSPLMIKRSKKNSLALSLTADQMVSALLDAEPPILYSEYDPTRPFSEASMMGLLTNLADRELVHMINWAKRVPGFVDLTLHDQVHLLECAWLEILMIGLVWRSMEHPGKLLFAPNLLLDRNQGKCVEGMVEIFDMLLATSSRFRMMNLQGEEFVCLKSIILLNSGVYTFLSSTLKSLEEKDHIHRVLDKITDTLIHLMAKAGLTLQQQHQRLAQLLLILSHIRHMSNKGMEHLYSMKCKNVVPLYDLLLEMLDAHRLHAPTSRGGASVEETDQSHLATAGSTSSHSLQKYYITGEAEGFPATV
Summary of the method: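 Antagonist mode: compounds in DMSO are pinned onto VM7Luc4E2 reporter cells, 0.1 nM final 17beta-estradiol is added, and after 22 h at 37C luciferase luminescence is measured with ONE-Glo.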

[5] = qHTS assay to identify small molecule HDAC inhibitors (AID 1259364); note: potency is the fitted concentration of half-maximal effect;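 note: wild-type HCT-116 cells with endogenous class I/II HDAC activity; nearly all actives have a fitted effect of over 45% in size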
Summary of the method: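 Cells (HCT-116, wild type) are seeded at 1,500 per well, incubated overnight, treated with compound in DMSO for 2 hr, then developed with HDAC-Glo I/II reagent for 30 min at room temperature.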

[6] = qHTS assay to identify small molecule agonists of the sonic hedgehog signaling (Shh) pathway - cell viability counter screen (AID 1259366); note: nearly all actives have a fitted effect of over 50% in size
Summary of the method: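 Compounds in DMSO were pin-transferred onto 3T3 Gli1-Luc cells that had settled 4hr; plates then stood 24hr at 37C and 5% CO2. One hour before the end, CellTiter-Fluor was added and fluorescence recorded.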

[7] = qHTS assay to identify small molecule antagonists of the sonic hedgehog signaling (Shh) pathway - cell viability counter screen (AID 1259367); note: nearly all actives have a fitted effect of over 55% in size
Summary of the method: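 Fluorescence read-out (CellTiter-Fluor, 1 hr at 37C) taken after 23 hr compound treatment of 3T3 Gli1-Luc cells stimulated with conditioned medium. Cells were seeded at 2,000 per well and pre-incubated 4 hr.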

[8] = qHTS assay to identify small molecule HDAC inhibitors - cell viability counter screen (AID 1259365); note: series mostly up to about 92 µM; nearly all actives have a fitted effect of over 50% in size
Summary of the method: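 HCT-116 wild-type, overnight attachment; 2hr drug exposure, 37C; CellTiter-Glo luminescent ATP readout after 30min RT.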

[9] = qHTS assay to identify small molecule phospholipidosis (PLD) inducers (AID 1259344; active = well fitted curve in the direction sought with a large enough effect; an effect the other way counts as inactive or inconclusive)
Summary of the method: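 Read-out is LipidTOX Red fluorescence (ex 595/em 615) imaged in HepG2 cells after 24 h compound exposure at 37 C, with Hoechst nuclear counterstain (ex 352/em 461) allowing per-cell normalisation.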

Measured: Potency

CC(C)COC(=O)C(C)C
not listed: [8] | [9]
inactive: all other assays above

OC[C@H]1O[C@@H]2O[C@H]3[C@H](O)[C@@H](O)[C@@H](O[C@H]4[C@H](O)[C@@H](O)[C@@H](O[C@H]5[C@H](O)[C@@H](O)[C@@H](O[C@H]6[C@H](O)[C@@H](O)[C@@H](O[C@H]7[C@H](O)[C@@H](O)[C@@H](O[C@H]8[C@H](O)[C@@H](O)[C@@H](O[C@H]9[C@H](O)[C@@H](O)[C@@H](O[C@H]1[C@H](O)[C@H]2O)O[C@@H]9CO)O[C@@H]8CO)O[C@@H]7CO)O[C@@H]6CO)O[C@@H]5CO)O[C@@H]4CO)O[C@@H]3CO
not listed: [4] | [9]
inactive: all other assays above

CCOC(=O)[C@H](CCc1ccccc1)N[C@@H](C)C(=O)N1CCC[C@H]1C(=O)O
not listed: [4] | [8]
inactive: all other assays above

C=C(C)[C@@H]1CCC2=CC(=O)C[C@@H](C)[C@]2(C)C1
not listed: [6] | [9]
inactive: all other assays above

CCCCCCCCCCCl
not listed: [8] | [9]
inactive: all other assays above

O=C(O)Cc1cc(I)c(Oc2cc(I)c(O)c(I)c2)c(I)c1
not listed: [9]
inactive: all other assays above

NS(=O)(=O)c1cc(C2(O)NC(=O)c3ccccc32)ccc1Cl (stereo not given)
not listed: [4]
inactive: all other assays above

NC(CS)C(=O)O (stereo not given)
not listed: [4] | [8]
inactive: all other assays above

C#CC(O)CCCCC (stereo not given)
not listed: [4] | [9]
inactive: all other assays above

CCCCN(CCO)CCO
not listed: [6] | [8] | [9]
inactive: all other assays above

Cc1ccccc1Br
not listed: [4] | [9]
inactive: all other assays above

CO
not listed: [4]
inactive: all other assays above

COc1ccc(COC=O)cc1
not listed: [8] | [9]
inactive: all other assays above

O=C(O)/C=C/c1ccc(Cn2ccnc2)cc1
not listed: [4]
inactive: all other assays above

OCCCCCCO
not listed: [4] | [9]
inactive: all other assays above

CCCCCCC(CCCCCCCCCCC(=O)OCC(COC(C)=O)OC(C)=O)OC(C)=O (stereo not given)
not listed: [9]
inactive: all other assays above

CCn1c(=O)c2c(nc(/C=C/c3ccc(OC)c(OC)c3)n2C)n(CC)c1=O
not listed: [4] | [9]
inactive: all other assays above

CC(=O)O[C@H](CC(=O)[O-])C[N+](C)(C)C
not listed: [6] | [9]
inactive: all other assays above

C1C2OC2C2C1C1CC2C2OC12 (stereo not given)
not listed: [4] | [9]
inactive: all other assays above

CC(C)(O)c1ccccc1
not listed: [6] | [9]
inactive: all other assays above

Cc1cc(C)c(NC(=O)CN(CC(=O)O)CC(=O)O)c(C)c1Br
not listed: [4]
inactive: all other assays above

COc1cc(C)cc(O)c1
not listed: [4] | [9]
inactive: all other assays above

COc1ccc2cc(C=O)ccc2c1
not listed: [6] | [9]
inactive: all other assays above

CCC(=O)/C=C/c1ccc(OC)cc1
active: [5] 24.3 µM
not listed: [6] | [9]
inactive: all other assays above

CC(C)CCCC(C)CCCC(C)CCCCC(C)CCCC(C)CCCC(C)C (stereo not given)
not listed: [4] | [6]
inactive: all other assays above

O=C(O)C1CCC1
not listed: [9]
inactive: all other assays above

N#CC1(O)CCCCC1
inactive: [1] | [2] | [3] | [5] | [8]

NC(=O)Nc1nc2ccccc2[nH]1
not listed: [9]
inactive: all other assays above

O=S(=O)(c1cccc2cnccc12)N1CCCNCC1
not listed: [4] | [6]
inactive: all other assays above

O=[N+]([O-])c1ccc(Oc2ccc([N+](=O)[O-])cc2)cc1
not listed: [6] | [9]
inactive: all other assays above
